Wnt act – Wnt/beta-catenin pathway activation; AID 743398; activation, % at 9.35 µM; hit rate 1.2% among 300,000; Wnt/beta-catenin reporter cell assay, activator, plate reader; in the data active = activation above about 30%, passing the limit was not always enough; inconclusive = no clear call, values can overlap the other calls
Statin myotox sup – suppression of simvastatin myotoxicity; C2C12 myotubes + simvastatin, ATP luminescence, 48 h; scaled: DMSO 0, geranylgeraniol control 100; rescue of ATP level, % at 7.49 µM; hit rate 0.78% among 330,000;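 active = mean ATP rescue above about 67%, or every replicate alone reaching that limit, limit read from the data, passing the limit was not always enough; inconclusive = no clear call, values can overlap the other calls; inactive = mean under the limit and some replicate under it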;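 note: myotubes were challenged with 10 µM simvastatin during compound exposure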
MITF TRPM1 HTS – activators of MITF-driven TRPM1 promoter activity in SK-MEL-5 cells; AID 588334; SK-MEL-5 TRPM1-promoter luciferase, 24 h; % of positive control, neutral wells = 0; activation, % at 12.5 µM; hit rate 0.75% among 300,000;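 active = mean activation of at least 80% with every replicate also reaching 80%; inconclusive = mean reaches 80% but some replicate falls short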
esBAF inh – blocks esBAF chromatin remodeling in mouse ES cells; Bmi1-luciferase knock-in reporter, 24 h; 100% = twice the neutral-well signal; reporter increase, % at 12.5 µM; hit rate 2% among 350,000; in the data active = activation above about 40%; inconclusive = no clear call, values can overlap the other calls;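 note: a rise in the Bmi1 reporter signal indicates esBAF inhibition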
Of the large screens only hits and unclear results are named; the others gave an inactive call. Only some compounds are listed: those with a hit (about 3% of all), similar ones and a draw of the others.

Cc1nn(CCOc2ccccc2)c(=O)n1-c1c(F)cccc1F	Wnt act 60, esBAF inh inconclusive (no result: MITF TRPM1 HTS)
CCn1cc(Br)c(C(=O)Nc2sc3c(c2C(N)=O)CCCC3)n1	none (no result: Wnt act)
O=C(CCCOc1ccc(Cl)cc1Cl)Nc1ccccc1C(=O)O	Wnt act inconclusive, esBAF inh 79
O=C(CSc1ccccn1)Nc1ccc2c(c1)C(=O)c1ccccc1C2=O	MITF TRPM1 HTS 95 (no result: Wnt act, Statin myotox sup, esBAF inh)
COc1ccc(CCN(Cc2ccccn2)C(=S)Nc2cccc(C)c2)cc1OC	Wnt act 45
C[C@H]1CN([C@@H](C)CO)C(=O)c2cc(C#CC3CCCCC3)cnc2O[C@@H]1CN(C)Cc1ccncc1	none (no result: Wnt act, MITF TRPM1 HTS, esBAF inh)
COc1cc2c(cc1OC)-c1cc(Nc3ccccc3)nc(=O)n1CC2	Wnt act 45 (no result: Statin myotox sup, MITF TRPM1 HTS, esBAF inh)
CN1C(=O)c2cc(NC(=O)c3cccc(F)c3)ccc2OC[C@H]2O[C@@H](CC(=O)O)CC[C@H]21	none (no result: Wnt act, MITF TRPM1 HTS)
Cc1nc2ccc(NC(=O)N(C(C)C)C(C)C)cc2s1	esBAF inh 44 (no result: Wnt act, MITF TRPM1 HTS)
C[C@H]1CN([C@@H](C)CO)C(=O)c2cc(C#CC3CCCCC3)cnc2O[C@H]1CN(C)C(=O)c1ccncc1	none (no result: Wnt act, MITF TRPM1 HTS)
COc1ccccc1-n1cnc2cc(NCc3ccco3)ccc21	Statin myotox sup 73
NC(=O)c1c(NC(=O)c2ccccc2F)sc2c1CCCC2	esBAF inh 65
COc1ccc2oc(=O)c(C(=O)Nc3cccc(C)c3)cc2c1	esBAF inh 77
O=C(Nc1ccccc1)c1ccc(-c2ccccc2C(F)(F)F)o1	esBAF inh 52
C[C@H](CO)N1C[C@H](C)[C@H](CN(C)Cc2cccnc2)Oc2cc(C3=CCCC3)ccc2S1(=O)=O	none (no result: Wnt act, MITF TRPM1 HTS)
CN(C)c1cccc(C(=O)NNC(=O)CN2C(=O)C3CC=CCC3C2=O)c1 (stereo unspecified)	esBAF inh 42
CC(C)NC(=O)NCC[C@H]1CC[C@@H](NS(=O)(=O)c2ccc(Oc3ccccc3)cc2)[C@H](CO)O1	none (no result: Wnt act, MITF TRPM1 HTS)
CCOc1ccc(-c2nc(CSc3nnc(N)s3)cs2)cc1	esBAF inh 49 (no result: Wnt act)
CCOC(=O)c1ccc(CSc2nnc(N)s2)cc1	esBAF inh 48 (no result: Wnt act, MITF TRPM1 HTS)
Cn1c(=NC(=O)c2ccccc2[N+](=O)[O-])sc2cccc(F)c21	Wnt act inconclusive, MITF TRPM1 HTS 100
C[C@@H]1CCCCO[C@H](CN(C)S(=O)(=O)c2ccccc2)[C@@H](C)CN([C@@H](C)CO)C(=O)c2cc(NC(=O)NC3CCCCC3)ccc2O1	none (no result: Wnt act, Statin myotox sup, MITF TRPM1 HTS)
COCCn1c(SCc2nc3ccccc3s2)nc2ccccc21	Wnt act inconclusive, esBAF inh 104
C[C@@H]1CN([C@@H](C)CO)C(=O)Cc2cc(NS(=O)(=O)c3ccccc3)ccc2O[C@@H]1CN(C)Cc1ccc(Cl)c(Cl)c1	none (no result: Wnt act, MITF TRPM1 HTS)
O=C(c1cc(-c2ccc(Cl)cc2)on1)N1CCCCCC1	none
CNC[C@H]1Oc2cc(C#CCOC)ccc2S(=O)(=O)N([C@H](C)CO)C[C@@H]1C	none (no result: Wnt act, MITF TRPM1 HTS)
O=C(C1CC1)N1CC[C@@H]2[C@H]1c1cc(Br)ccc1N[C@@H]2CO	esBAF inh 47 (no result: Wnt act, MITF TRPM1 HTS)
C[C@@H]1CN([C@H](C)CO)C(=O)c2cc(N(C)C)ccc2O[C@@H](C)CCCCO[C@H]1CN(C)Cc1ccccc1	none (no result: Wnt act, MITF TRPM1 HTS)
COc1ccc(C(=O)O/N=C(\N)c2ccccc2)cc1	none
CC1CCN(C(=O)CSc2nnc(CNC(=O)COc3ccc(Cl)cc3)o2)CC1	Statin myotox sup 96 (no result: MITF TRPM1 HTS)
CCCN1[C@@H]2Cn3c(ccc(-c4cccnc4)c3=O)[C@H]1[C@@H](C(=O)NCCc1cn(C)cn1)[C@@H]2CO	none (no result: Wnt act, MITF TRPM1 HTS)
CCOC(=O)C1(Cc2cccc(OC)c2)CCCN(C(=O)CCN2CCCO2)C1 (stereo unspecified)	esBAF inh 68
O=C(CSC(=S)N1CCSCC1)c1ccc(Cl)cc1	MITF TRPM1 HTS 82 (no result: Statin myotox sup, esBAF inh)
CC(=O)Nc1ccc(S(=O)(=O)Oc2ccc(N3C(=O)C4CCCCC4C3=O)cc2)cc1 (stereo unspecified)	Statin myotox sup 124
O=C(NC(=S)Nc1nc2ccccc2s1)c1ccco1	Wnt act 53 (no result: Statin myotox sup, esBAF inh)
O=C(Nc1ccc2c(c1)CCC2)c1cccc(OC(F)F)c1	Wnt act 65, esBAF inh inconclusive (no result: MITF TRPM1 HTS)
CCNC(=O)CSc1nnc(-c2cccs2)o1	none (no result: Statin myotox sup, esBAF inh)
C[C@@H]1CN([C@H](C)CO)C(=O)c2cc(NS(=O)(=O)c3ccccc3)ccc2O[C@@H]1CN(C)Cc1ccncc1	none (no result: Wnt act, MITF TRPM1 HTS)
Cn1c(=NC(=O)C(C)(C)C)sc2cccc(F)c21	none
CN1C(=O)c2cc(NC(=O)c3cscn3)ccc2OC[C@H]2O[C@H](CC(=O)NCc3ccc(Cl)c(Cl)c3)CC[C@H]21	Statin myotox sup 78 (no result: Wnt act, MITF TRPM1 HTS)
O=c1[nH]c(-c2ccco2)nc2sc3c(c12)CCCC3	Wnt act 39 (no result: Statin myotox sup, esBAF inh)
COC(=O)c1cccc(N2C(=O)c3ccccc3S2(=O)=O)c1	none (no result: Statin myotox sup, esBAF inh)
O=C(Nc1ccc(CN2CCOCC2)cc1)c1ccc(Br)cc1	esBAF inh inconclusive (no result: MITF TRPM1 HTS)
C/C(=N/NC(=O)c1ccc(Br)o1)c1cccs1	none (no result: Statin myotox sup, esBAF inh)
O=C(Nc1ccccc1F)N[C@@H]1CC[C@H](CCNC(=O)C2CCOCC2)O[C@H]1CO	none (no result: Wnt act, MITF TRPM1 HTS)
O=C1C(=C(c2ccccc2)c2ccccc2)Nc2ccccc21	Statin myotox sup 100
O=C(Nc1ncc([N+](=O)[O-])s1)c1cccc([N+](=O)[O-])c1	Wnt act 38
O=C(CSc1nnc(-c2cccs2)o1)c1cccs1	MITF TRPM1 HTS inconclusive, esBAF inh 104 (no result: Wnt act)
